Active and inactive are the calls of the source.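 Rule for the calls: active = inhibition of the reporter signal at or above 50%; inactive = inhibition below 50%.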
test: inhibitors of poly I:C-induced TLR3 signaling, primary screen, cell-based, poly I:C stimulus, luciferase, 10K MLSCN set (AID 602277); details: HEK293-TLR3 RL24 IRF3 luciferase reporter, at 10 µM, active compounds read high

inhibition, inactive:
CCOC(=O)N1CCN(c2cc(=O)n(-c3ccccc3Cl)c(=O)[nH]2)CC1 11.8%
Cn1nnnc1SCC(=O)N1CCN(c2cccc(Cl)c2)CC1 11.3%
CCOc1ccccc1OCC(=O)NCc1ccco1 9.81%
CCN1C(=O)C(C(=O)Nc2ccc(OC)cc2)C2CC1(C)Oc1ccccc12 (centres undefined) -51.5%
O=C(Nc1ccc(Cl)cn1)c1cccnc1 -34.8%
CCOC(=O)CSc1nc2c(c(-c3ccc(C)o3)c1C#N)CCCC2 18.3%
CCn1c(Cc2ccccc2)nnc1SCC(=O)Nc1cc(C)on1 23%
Cn1c(=O)[nH]c(=O)c2[nH]c(NCCCN3CCOCC3)nc21 14.9%
CC1CCN(Cc2nc3c(c(=O)n(C)c(=O)n3C)n2Cc2cccc3ccccc23)CC1 41.7%
Fc1cccc2sc(N3CCOCC3)nc12 -45.8%
Cc1cc(NC(=O)CSc2nc3c(c(=O)n2Cc2ccccc2)SC(C)C3)no1 (centres undefined) -5.37%
Clc1ccc(CSc2nnc(Cn3cnc4ccccc43)o2)cc1 -27.5%
O=C1c2ccccc2NC2CCCCCN12 (centres undefined) 4.91%
CCOc1ccc(-c2cc(C(=O)N3CCN(c4ccccn4)CC3)c3ccccc3n2)cc1 -64.8%
COc1ccc(Cn2nnnc2C(c2cccs2)N2CCOCC2)cc1 (centres undefined) -0.428%
CN1C(=O)CC(N2CCC(C(N)=O)(N3CCCCC3)CC2)C1=O (centres undefined) 16.9%
CC1CCCN(C(=O)c2cc3c(-c4ccc(Cl)cc4)nn(C)c3s2)C1 (centres undefined) 45.2%
CCN1CCN(Cc2nc3c(c(=O)[nH]c(=O)n3C)n2Cc2ccccc2Cl)CC1 29%
CS(=O)(=O)c1ccc2nc(NC(=O)C3C4C=CC(C4)C3C(=O)O)sc2c1 (centres undefined) 6.4%
NC(=O)c1c(NC(=O)CN2CCCC2)sc2c1CCCC2 -70.1%
CCOc1ccc(C(=O)CN2CCN(S(=O)(=O)c3ccc(OC)cc3)CC2)cc1 21.2%
O=C1NC(=O)C(CC(=O)N(Cc2ccco2)C2(C(=O)NC3CCCC3)CCCCC2)N1 (centres undefined) 18.4%
COCCn1c(SCC(=O)Nc2cccc(OC)c2)nnc1-c1ccc(Cl)cc1 22.6%
CN(C)c1nc(Oc2ccc(=O)n(C)n2)nc(N2CCOCC2)n1 10.1%
